From PubChem
aSyn 5UTR act: Activators working through SNCA 5'UTR binding (MLPCN) | alpha-synuclein 5'UTR reporter, activators screen | activity score, % (tested at 7.5 µM), hits read low | AID 1814 | 300,000 tested, 7.1% active; in the data active means activity score below about -60%
* marks the source's active call; other numbers are inactive results. These entries were drawn from the full list.

`CCOc1ccc2cc(C#N)c(SCC(=O)N3CCOCC3)nc2c1` gave aSyn 5UTR act -94*.
Cc1ccc(NC(=O)c2ccc3nccnc3c2)c(C)c1 was read as aSyn 5UTR act -102*.
For Cc1nn(Cc2c(F)c(F)c(F)c(F)c2F)c(C)c1NC(=O)c1ccc(COc2cc(Cl)ccc2Cl)cc1 the results were aSyn 5UTR act -133*.
For CSC1=NNC(c2ccc(C(C)(C)C)cc2)=NN1 the results were aSyn 5UTR act -106*.
For CC/C(C)=N/Nc1nc(-c2cc3cccc(OC)c3oc2=O)cs1 the results were aSyn 5UTR act -108*.
`c1csc(CSc2nnc3sc4ccccc4n23)c1` gave aSyn 5UTR act -81*.
CC(C)(C)c1ccc(-c2noc(CCC(N)=O)n2)cc1 was read as aSyn 5UTR act 91.
O=C(Nc1ccc(Cl)cn1)c1ccccc1[N+](=O)[O-] was read as aSyn 5UTR act -77*.
Screening Oc1ccc(N=Nc2ccc(Br)cc2)c(O)c1 returned aSyn 5UTR act -226*.
`Cc1ccc(NCCC(=O)c2cccc([N+](=O)[O-])c2)cc1` gave aSyn 5UTR act -151*.
Cc1cccc(C(=O)Nc2ccccc2C(=O)OCC(=O)Nc2ccc(C#N)cc2)c1 was read as aSyn 5UTR act -100*.
Screening O=C(N/N=C/c1c[nH]c2ccccc12)c1ccc(Cl)cc1 returned aSyn 5UTR act -77*.
CSc1nc(N)nc(SCC(=O)OC(C)C)c1C#N was read as aSyn 5UTR act -82*.
COCc1c(C(=O)Nc2nc(C)cs2)oc2ccccc12 was read as aSyn 5UTR act -88*.
`Cc1ccc(Nc2nc(Nc3ccc(C)cc3)nc(SC3=NCCS3)n2)cc1` gave aSyn 5UTR act -95*.
`CCOc1ccc(C(=O)Nc2ccc3c(c2)OCCO3)cc1OC` gave aSyn 5UTR act -144*.
Screening Cc1ccc(NC(=S)Nc2ccccn2)cc1C returned aSyn 5UTR act -112*.
For O=C(OCc1nc2ccccc2s1)c1cc2ccccc2oc1=O the results were aSyn 5UTR act -100*.
`COC(c1ccccc1)c1nnc(CCC(=O)N(C)CCOc2ccccc2)o1` (stereo not drawn) gave aSyn 5UTR act -83*.
`Cn1ncc(Cl)c1C(=O)Nc1ccc2c(c1)CCC2` gave aSyn 5UTR act -138*.
For O=[N+]([O-])c1ccc(CSc2nc3ccccc3[nH]2)cc1 the results were aSyn 5UTR act -114*.
`CC1(C(=O)OCC(=O)Nc2ccc3ccccc3c2)CC1(Cl)Cl` (stereo not drawn) gave aSyn 5UTR act -78*.
C=CCOc1ccc(/C(O)=C2/C(=O)C(=O)N(CCCn3ccnc3)C2c2cccs2)cc1 (stereo not drawn) was read as aSyn 5UTR act -82*.
For CN1CCc2c(sc(NC(=O)c3ccc([N+](=O)[O-])o3)c2C(N)=O)C1 the results were aSyn 5UTR act 86.
`CC1CCc2c(sc(/N=C/c3cccnc3)c2C(N)=O)C1` (stereo not drawn) gave aSyn 5UTR act -103*.
Screening Cc1cc(N2CCCC2)nc(-c2ccccc2O)n1 returned aSyn 5UTR act -62*.
COc1ccc2c(c1OC)c(=O)n1c3ccc(OC(C)C(=O)NCCN4CCOCC4)cc3c3ccnc2c31 (stereo not drawn) was read as aSyn 5UTR act -65*.
Cc1noc(/C=C/c2ccc(-c3ccccc3Cl)o2)c1[N+](=O)[O-] was read as aSyn 5UTR act -63*.
`CCc1c(C(=O)Nc2ccccc2C(N)=O)csc1C` gave aSyn 5UTR act -62*.
Cc1cccc(OCc2nc(-c3nonc3N)no2)c1C was read as aSyn 5UTR act -144*.
Screening O=C(N=C1N=C2C=CC=CN2Cc2ccccc21)c1ccc(S(=O)(=O)N2CCOCC2)cc1 returned aSyn 5UTR act -143*.
Screening N/C(=N\OC(=O)/C=C/c1ccccc1)c1ccncc1 returned aSyn 5UTR act -133*.
Cc1sc(NC(=S)Nc2ccc(F)cc2)c(C(N)=O)c1C was read as aSyn 5UTR act -87*.
For COc1ccc2cc(-c3ccon3)ccc2c1 the results were aSyn 5UTR act -172*.
O/N=C/c1ccc(OCc2ccccc2)c(Br)c1 was read as aSyn 5UTR act -142*.
O=C(NCCO)c1ccc2c3n(nc2c1)-c1ccc(Cl)cc1CO3 was read as aSyn 5UTR act -158*.
`CCOc1ccc(N(CC(=O)NCc2ccccc2C)S(C)(=O)=O)cc1` gave aSyn 5UTR act -91*.
`O=C(CNC(=O)c1cccs1)c1ccc(Br)cc1` gave aSyn 5UTR act -176*.
For CC(C)N1C(=O)S/C(=C\c2ccc(-c3ccc(Cl)c(C(=O)O)c3)o2)C1=O the results were aSyn 5UTR act -128*.
Screening CC(/C=C1\SC(=O)N(CCCC(=O)O)C1=O)=C\c1ccccc1 returned aSyn 5UTR act 103.
O=C(c1ccccc1)c1nn(-c2ccc(Cl)cc2)c(=O)cc1C(F)(F)F was read as aSyn 5UTR act -219*.
`COc1ccc2c(c1)CCC1C2=NN(/C(C)=C/C(C)=O)C1c1cccc(F)c1` (stereo not drawn) gave aSyn 5UTR act -66*.
For CCCc1ccc2oc(C(=O)N(Cc3nccn3C)C(C)C)c(C)c2c1 the results were aSyn 5UTR act -73*.
Cc1ccc(C2=NNC(C(O)C(O)C(O)C(C)O)S2)cc1 (stereo not drawn) was read as aSyn 5UTR act -87*.
Screening O=C(Nc1cccc(-c2nc3cc(Cl)ccc3o2)c1)C1CCCO1 (stereo not drawn) returned aSyn 5UTR act -72*.
For CC(=O)c1ccc2c(c1)C1C=CCC1C(c1ccncc1)N2 (stereo not drawn) the results were aSyn 5UTR act -77*.
`CN(Cc1c(F)cccc1Cl)C(=O)CNC(=O)c1sc2ccccc2c1Cl` gave aSyn 5UTR act -66*.
O=C(CSc1nnc(-c2ccccn2)o1)Nc1ccccc1 was read as aSyn 5UTR act -71*.
Screening Cc1cccc(NC(=O)Nc2ccccn2)c1C returned aSyn 5UTR act -71*.
O=C(COc1ccc(Cl)cc1)Nc1cccc(-c2ccc(N3CCOCC3)nn2)c1 was read as aSyn 5UTR act -71*.
For S=C(Nc1ccc2nsnc2c1)N1CCCCCC1 the results were aSyn 5UTR act -148*.
For Cc1c(C(=O)N/N=C/c2c(O)ccc3ccccc23)nnn1-c1nonc1N the results were aSyn 5UTR act 63.
`COc1ccc(C(=O)Nc2cccc(OC(=O)c3ccco3)c2)cc1` gave aSyn 5UTR act -113*.
CCOc1ccc2c(c1)c(N=Nc1cccc(C(=O)O)c1)c(O)n2C was read as aSyn 5UTR act -179*.
CCOc1cccc2sc(N(CCCN(C)C)C(=O)c3ccc(S(=O)(=O)N4CCc5ccccc5C4)cc3)nc12 was read as aSyn 5UTR act 58.
CS(=O)(=O)N1CCN(c2ccc(NC(=O)c3ccccc3)cc2)CC1 was read as aSyn 5UTR act -123*.
`COc1cc(/C=C(/C#N)c2nc3ccccc3[nH]2)ccc1OC(=O)c1ccco1` gave aSyn 5UTR act -114*.
For N#Cc1cc2cc3c(cc2nc1N1CCCCC1)OCCO3 the results were aSyn 5UTR act -222*.
Screening Clc1cccc(Cl)c1CSc1cc2c(nn1)-c1ccccc1CC2 returned aSyn 5UTR act -83*.
Screening O=C(CSc1nnc(C2CCCCC2)o1)Nc1ccccc1Cl returned aSyn 5UTR act -138*.
Cc1cc(=O)[nH]c(N/N=C/c2ccccn2)n1 was read as aSyn 5UTR act 74.
Screening CC(C)(C)NC(=S)N/N=C\c1ccc(-c2ccc([N+](=O)[O-])cc2)o1 returned aSyn 5UTR act -79*.
For CCOc1cccc(OCCOc2ccccc2[N+](=O)[O-])c1 the results were aSyn 5UTR act -110*.
Screening CN1CCN(c2ccccc2NC(=O)c2cc3c(s2)-c2ccccc2OC3)CC1 returned aSyn 5UTR act -71*.
`CC(=O)Nc1ccc(N/C=C/C(=O)c2ccc(Br)cc2)cc1` gave aSyn 5UTR act -95*.
`Cc1ccc2nc(/N=C(\N)NC(=O)NC3CCCCC3)nc(C)c2c1` gave aSyn 5UTR act -149*.
C/C(=N\NC(=O)CSCc1ccc(Cl)cc1)c1ccc(NC(=O)c2ccccc2)cc1 was read as aSyn 5UTR act -137*.
COc1ccc(-c2nnc(NC(=O)C(C)C)s2)c(OC)c1 was read as aSyn 5UTR act -101*.
`O=C(N/N=C/c1ccc(F)cc1)c1ccccc1` gave aSyn 5UTR act -152*.
Screening C=CCc1c(C)[nH]c2ccc(C)cc2c1=O returned aSyn 5UTR act -86*.
`O=C(Nc1cccc(-c2ccc(N3CCOCC3)nn2)c1)c1ccc([N+](=O)[O-])cc1` gave aSyn 5UTR act -99*.
